The antibiotic and cytotoxicity screens of Wong et al. (2023)
Among all 39,000 compounds or so, about 1,500 (3.8%) were called active. The sample holds actives, similar compounds and a random draw of the others, so the mix is not that of the screen.

tested on: HSkMC (human skeletal muscle cells); test: cytotoxicity call (relative viability < 0.9); conditions: 10 µM

SMILES | cytotoxicity call
COc1ccccc1CNC(=O)C[C@@H]1C[C@@H]2c3cc(NC(=O)Nc4ccc(C(F)(F)F)cc4)ccc3O[C@@H]2[C@@H](CO)O1 | inactive
C[C@@H]1CN([C@H](C)CO)C(=O)c2cccc(NS(=O)(=O)c3cccs3)c2O[C@H]1CN(C)C(=O)Nc1cccc2ccccc12 | active
CCc1nc2ccc(C(=O)Nc3cc(-c4ccccc4)ccc3OC)cn2c1N(CCN(C)C)CC1CC1 | inactive
C[C@H](CO)N1C[C@H](C)[C@@H](CN(C)Cc2ccc(Cl)c(Cl)c2)Oc2ccc(NC(=O)Nc3ccc4c(c3)OCO4)cc2CC1=O | active
C[C@@H]1CN([C@H](C)CO)C(=O)c2cc(NC(=O)C3CCCCC3)ccc2O[C@@H]1CN(C)Cc1ccc(-c2ccccc2)cc1 | inactive
Cc1ccc(S(=O)(=O)Nc2ccc3c(c2)C(=O)N([C@H](C)CO)C[C@H](C)[C@@H](CN(C)Cc2ccc(C(F)(F)F)cc2)OCCCC[C@@H](C)O3)cc1 | inactive
COc1ccc(NC(=O)Nc2ccc3c(c2)C(=O)N([C@H](C)CO)C[C@H](C)[C@H](CN(C)Cc2ccc(Cl)c(Cl)c2)O3)cc1 | inactive
CCS(=O)(=O)Nc1ccc2c(c1)C(=O)N(C)[C@@H]1CC[C@H](CC(=O)NCCCN3CCOCC3)O[C@@H]1CO2 | inactive
C[C@@H]1CN([C@H](C)CN(C)C)C(=O)c2cc(NC(=O)Cc3cn(C)c4ccccc34)ccc2O[C@H]1CN(C)S(=O)(=O)c1ccc(Cl)cc1 | active
COc1ccc(NC(=O)Nc2ccc3c(c2)CC(=O)N([C@H](C)CO)C[C@H](C)[C@@H](CN(C)Cc2ccc(Cl)c(Cl)c2)O3)cc1 | inactive
C[C@@H]1CCCCO[C@@H](CN(C)C(=O)c2ccccc2)[C@@H](C)CN([C@H](C)CO)C(=O)c2cc(NC(=O)NC3CCCCC3)ccc2O1 | inactive
CCCCc1oc2ccc(NS(C)(=O)=O)cc2c1C(=O)c1ccc(OCCCN(CCCC)CCCC)cc1.Cl | active
c1ccc2c(CSc3nc4ccccc4s3)cccc2c1 | inactive
O=C(O[C@@H]1O[C@H]2COC(=O)c3cc(O)c(O)c(O)c3-c3c(cc(O)c(O)c3O)C(=O)O[C@@H]([C@H]1O)[C@@H]2O)c1cc(O)c(O)c(O)c1 | inactive
C[C@@H]1CN([C@@H](C)CO)C(=O)c2cc(NS(=O)(=O)c3ccccc3)ccc2O[C@@H](C)CCCCO[C@@H]1CN(C)C(=O)Nc1ccc(C(F)(F)F)cc1 | active
C[C@H](CO)N1C[C@H](C)[C@@H](CN(C)Cc2ccc(Cl)c(Cl)c2)Oc2c(NC(=O)c3ccc(-c4nccs4)cc3)cccc2C1=O | inactive
Nc1nc(Cl)nc2c1ncn2[C@H]1C[C@@H](O)[C@@H](CO)O1 | inactive
COc1ccc(S(=O)(=O)N[C@H]2C=C[C@@H](CC(=O)N3CCN(c4ccccc4)CC3)O[C@H]2CO)cc1 | inactive
COc1ccc(S(=O)(=O)N(C)C[C@H]2Oc3ccc(NC(=O)CCN4CCOCC4)cc3C(=O)N([C@H](C)CO)C[C@H]2C)cc1 | inactive

SMILES | cytotoxicity call
C[C@H]1CN([C@@H](C)CO)C(=O)c2cc(NS(=O)(=O)c3ccccc3)ccc2O[C@@H]1CN(C)Cc1ccc(Cl)c(Cl)c1 | inactive
Cc1ccc(C(=O)O)c(=O)[nH]1 | inactive
O=C(C[C@H]1CC[C@@H]2[C@H](COC[C@H](O)CN2Cc2ccccc2F)O1)N[C@H]1CCN(Cc2ccccc2)C1 | inactive
C[C@H](CO)N1C[C@H](C)[C@H](CN(C)Cc2ccc(-c3ccccc3)cc2)Oc2ccc(NC(=O)C3CCCCC3)cc2CC1=O | inactive
O=C1CSC(/N=C/c2ccccc2O)=NN1 | active
Cc1noc(C)c1S(=O)(=O)Nc1ccc2c(c1)C(=O)N([C@@H](C)CO)C[C@H](C)[C@@H](CN(C)Cc1ccc(Cl)c(Cl)c1)OCCCC[C@H](C)O2 | inactive
C[C@@H]1CCCCO[C@@H](CN(C)C(=O)Nc2ccccc2)[C@@H](C)CN([C@H](C)CO)C(=O)c2cc(NC(=O)c3ccccc3)ccc2O1 | inactive
CO[C@@H]1CN(C)C(=O)c2cc(NS(=O)(=O)c3ccccc3)ccc2OC[C@@H](C)N(C(=O)NC(C)C)C[C@H]1C | inactive
C[C@H](CO)N1C[C@H](C)[C@H](CN(C)S(C)(=O)=O)Oc2c(NS(=O)(=O)c3cn(C)cn3)cccc2C1=O | inactive
C/C=C/COc1nc2c(c(=O)n(C)c(=O)n2C)n1C | inactive
CC(=CCC1=C(C)C(=O)c2ccccc2C1=O)CCCC(C)CCCC(C)CCCC(C)C (stereo not drawn) | inactive
COc1ccc(C#Cc2cccc(-c3nc(C(=O)N4CCN(Cc5ccccc5)CC4)cc4c3[C@H](CCO)N(S(=O)C(C)(C)C)C4)c2)cc1OC (stereo partly drawn) | inactive
C[C@@H]1CN([C@@H](C)CO)C(=O)Cc2cc(NS(=O)(=O)c3ccc(F)cc3)ccc2O[C@H]1CN(C)Cc1ccc(Oc2ccccc2)cc1 | inactive
C[C@H]1CN([C@@H](C)CO)S(=O)(=O)c2ccc(C#Cc3ccncc3)cc2O[C@@H]1CN(C)C(=O)Nc1ccc2c(c1)OCO2 | inactive
C[C@H]1CN([C@@H](C)CO)C(=O)Cc2cc(NS(C)(=O)=O)ccc2O[C@H]1CN(C)Cc1ccc(C(F)(F)F)cc1 | inactive
C[C@@H]1CN([C@H](C)CO)S(=O)(=O)c2ccc(C#CCN(C)C)cc2O[C@@H]1CN(C)Cc1ccccc1F | inactive
CN1CCN(C(=O)C[C@H]2CC[C@@H]3[C@H](COC[C@@H](O)CN3C(=O)Nc3ccc4c(c3)OCO4)O2)CC1 | inactive
C[C@@H]1CN([C@H](C)CO)C(=O)Cc2cc(NC(=O)NC3CCCCC3)ccc2O[C@H]1CN(C)Cc1ccc(Cl)c(Cl)c1 | active
CC(C)NC(=O)Nc1cccc2c1O[C@@H](CN(C)S(=O)(=O)c1cccs1)[C@@H](C)CN([C@@H](C)CO)C2=O | inactive
